# Out of some 2,100 compounds screened, about 760 (36%) were called active. A selection follows. A number with no mark means an inactive call.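 Rule for the calls: active = thallium-flux fluorescence traces judged by eye to show enhanced or reduced glutamate response, manual score 1 or -1, so both directions (some results past the limit were not filed as active); inactive = the rest, including fluorescent or raised-baseline compounds.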
# Assay: non-GIRK thallium flux modulation in mGlu8 cells, confirmation, counter-screen for GIRK activator project, cell-based, HEK-293 rmGlu8, no GIRK (AID 623868);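 note: extra codes mark interference with 3 for fluorescent and 4 for baseline rise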
# Conditions: thallium flux fluorescence, at 10 µM, actives lie on both sides, codes: 1 enhancer, -1 blocker, 0 none, thallium stimulus containing EC20 glutamate
row,SMILES,manual score
1,S=C(Nc1ccccc1)Nc1cc(Cl)ccc1Oc1ccccc1,0
2,Cc1cc2c(cc1C)NC(c1c(C)n(C)n(-c3ccccc3)c1=O)C1=C(CC(C)(C)CC1=O)N2 (stereo unspecified),3
3,Cc1cc(C)n(-c2nnc(C)n2/N=C/c2ccccc2OCc2ccccc2Cl)n1,-1 (active)
4,CCOCc1c(C(=O)OCC(=O)Nc2ccc(C)c(S(=O)(=O)N(C)C)c2)oc2ccccc12,0
5,Clc1ccc(Cl)c(OCc2cc(-c3ccccc3Cl)on2)c1,0
6,CCOC(=O)c1c(NS(=O)(=O)Cc2ccccc2)sc2c1CCCC2,1 (active)
7,CCOC(=O)C1CCCN(C(=O)c2cc(-c3ccccc3)on2)C1 (stereo unspecified),0
8,CC1CCN(c2ncccc2C(=O)O)CC1,0
9,C/C(=N\NC(=O)c1cccc(F)c1)c1ccc(Br)s1,1 (active)
10,CC(C)CC(=O)Nc1ccccc1-c1nnn(CC(=O)N2CCc3ccccc3C2)n1,0
11,CCOC(=O)c1c(NS(=O)(=O)c2cccc(OC)c2)sc2c1CCC2,1 (active)
12,O=C(NC(=S)Nc1cc([N+](=O)[O-])ccc1Cl)c1ccccc1,0
13,O=C(NC(=S)Nc1ccccc1)c1cc(-c2ccccc2)nc2ccccc12,0.5
14,CCc1ccc(/C=C/C(=O)c2cc(Br)ccc(=O)c2O)cc1,1 (active)
15,CCCCCCCCc1nc(=S)[nH][nH]1,1 (active)
16,Cc1ccc(-c2cnc(NC(=O)CCC(=O)N3CCCCC3)n2C)cc1,0
17,O=C(NC(=S)NCCc1ccccc1)c1ccco1,1 (active)
18,CN(C)S(=O)(=O)c1cccc(NC(=O)COc2cccc(C#N)c2)c1,0
19,CC(=O)Nc1nnc(C)s1,0
20,C=CCNC(=S)Nc1sc2c(c1C(=O)OCC)CC(C(C)C)OC2 (stereo unspecified),1 (active)
21,CCc1ccc(NCc2cc3c(C)nn(-c4ccccc4)c3[nH]c2=O)cc1,0
22,CC(C)NS(=O)(=O)c1ccc(OCC(=O)Nc2ccc3c(c2)OCO3)c(Cl)c1,0

row,SMILES,manual score
1,Cc1ccc(NC2=NC(=S)N(CC#N)C23CCCCC3)cc1,1 (active)
2,CCCCNc1c2c3c(cccc3n(C)c1=O)C(=O)c1ccccc1-2,3
3,CCSc1nc(-c2ccccc2)c(C#N)c(=O)[nH]1,-1 (active)
4,COC(=O)c1nc(NC(C)=O)n[nH]1,0
5,Cc1cccc2c(=O)cc(C)n(CC(=O)N3CCCCC3)c12,-0.5
6,C/C(CC(C)(C)C1CCCCC1)=N\NC(N)=S,0
7,COc1ccc(/C=C/c2nc3sc4c(c3c(=O)o2)CCC4)cc1,3
8,Fc1ccc(-c2nnc3ccc(N4CCc5ccccc5C4)nn23)cc1,0
9,O=C(CCCCn1c(=O)c2ccccc2n(CC(=O)NC2CCCC2)c1=O)NCc1ccco1,0
10,CCCCCCCC1CC(CSc2ncn[nH]2)OC1=O (stereo unspecified),0
11,O=C(N/N=C(\c1ccccc1)c1cccnc1)C(O)(c1ccccc1)c1ccccc1,-1 (active)
12,CSc1cccc(NC(=O)COc2ccccc2)c1,0
13,COC(=O)c1ccc2c(=O)n(C3CCCCC3)c(SCC#N)nc2c1,0
14,Cn1c(NC(=O)Cc2ccc(F)cc2)cc(=O)n(C)c1=O,0
15,O=c1c2c(nc3c(-c4ccc(Cl)cc4)c[nH]n13)CCCC2,1 (active)
16,CCOC(=O)/C(C#N)=C/C1=C(N2CCCC2)CC(C)(C)OC1,0
17,O=C(NC(=S)Nc1cccc(Cl)c1N1CCCC1)c1ccc(-c2cccc([N+](=O)[O-])c2)o1,0
18,CN=C1c2c(-c3ccccc3)c3cc(OC)ccc3n2CCN1C,0
19,CCCCn1c(-c2csc3c2CCC(C)C3)n[nH]c1=S (stereo unspecified),1 (active)
20,COc1ccccc1CNC(=O)c1c(N)n(CCCN2CCOCC2)c2nc3ccccc3nc12,0
21,Fc1ccc(/C=N/n2c(-c3cccs3)n[nH]c2=S)cc1,1 (active)
22,CC1(C)CC(=O)C2=C(C1)N(c1ccccc1)C(N)=C(C#N)C2c1ccsc1 (stereo unspecified),-1 (active)

row,SMILES,manual score
1,CC(/C=C/c1ccccc1)=N/NC(=O)c1cc([N+](=O)[O-])cc([N+](=O)[O-])c1,0
2,CCCCn1c(N)c(C(=S)NC(=O)CC(C)C)c(=O)n(C)c1=O,1 (active)
3,S=C(Nc1ccc(Cl)cc1Cl)Nc1ccccc1Oc1ccccc1,1 (active)
4,Cc1ccc(NC(=O)CSC(N)=O)cc1Cl,0
5,Cc1ccc(-c2cc(-c3cccs3)[nH]n2)c(O)c1,0
6,CCn1c(CCNC(=O)c2cccs2)nnc1SCC(=O)Nc1ccc(Cl)cc1,0
7,CN(C)CCCNC(=O)c1ccc(-c2nc(-c3ccc(Cl)cc3)cs2)cc1,0
8,Cc1ccc(-c2cc(-c3ccccc3)[nH]c(=S)c2C#N)cc1,1 (active)
9,COc1ccccc1N1CCN(Cc2cc(Br)c(O)c3ncccc23)CC1,1 (active)
10,O=C(CSc1nnnn1-c1cccc2c1CCCC2)NC1CCCC1,0
11,Cc1oc(-c2cccc(Cl)c2)nc1CN1CCCC(C(=O)NCc2ccco2)C1 (stereo unspecified),-1 (active)
12,CN(CCC#N)C(=O)CSc1ncnc2sc(-c3ccccc3)cc12,0
13,Cc1ccc(C)c(NC(=S)NNC(=O)c2csc(C(C)C)c2)c1,1 (active)
14,Cc1ccc(C2c3c(oc4ccc(Cl)cc4c3=O)C(=O)N2CCCN2CCOCC2)o1 (stereo unspecified),1 (active)
15,Cc1ccc(C)n1-c1ccc(-c2nnco2)cc1,0
16,CSc1cccc(NC(=O)CN(c2ccccc2)S(=O)(=O)N(C)C)c1,0
17,CC(C)(C)NC(=O)C(=O)NNC(=O)COc1ccc(Br)cc1,1 (active)
18,Cc1cccc(NC(=S)NC(=O)c2ccco2)n1,1 (active)
19,CCCOC(=O)NC(CC)COC(=O)Nc1cccc(C)c1C (stereo unspecified),0
20,Cc1cc(N2CCN(c3ccccc3)CC2)nc(NCc2ccccc2)n1,0
21,CCc1cc2c(=O)n(CC)c(SC(C)C(=O)Nc3c(C)n(C)n(-c4ccccc4)c3=O)nc2s1 (stereo unspecified),-1 (active)
22,Cc1ccc(C(=O)CC(=O)c2cc(Cl)ccc2O)cc1,0

row,SMILES,manual score
1,CC(=O)Nc1ccc(NC(=O)CSc2nccn2Cc2ccccc2)cc1,0
2,Cc1ccc(C2CC2c2n[nH]c(=S)n2-c2ccc(Cl)cc2)cc1 (stereo unspecified),0
3,COc1cc(NC(=O)Cn2nnc(-c3ccccc3N)n2)cc(OC)c1,0
4,Clc1ccccc1-c1nnc2sc(-c3ccccn3)nn12,0
5,CCOC(=O)Cc1csc(NC(=O)Nc2ccccc2)n1,0
6,COC(=O)C1CCCN1C(=O)c1cccs1 (stereo unspecified),0
7,COc1cccc(NC(=O)Cn2nnc(C(=O)Nc3ccccc3)c2N)c1,0
8,CCc1ccc(-c2nc(CN3CCC(C(=O)NCc4ccco4)CC3)c(C)o2)cc1,0
9,CCOc1ccc(-n2c(SC(C)C(=O)OC)nc3c(c2=O)SCC3)cc1 (stereo unspecified),-1 (active)
10,O=C(NNc1ncc(C(F)(F)F)cc1Cl)c1c(Cl)cccc1Cl,0.5
11,O=S(=O)(c1ccc(Cl)c(F)c1)N1CCC(c2nc(-c3ccncc3)no2)CC1,0
12,S=C(N/N=C/c1ccccc1)N1CCOCC1,1 (active)
13,CCOC(=O)C1(C(C)(C)CC)CC(CSc2nc3ccccc3[nH]2)OC1=O (stereo unspecified),0
14,Cc1ccc(N2C(=S)N=C(Nc3ccccc3C)C23CCOC(C)(C)C3)cc1 (stereo unspecified),1 (active)
15,CCOc1ccc(NC(=O)Nc2cccs2)cc1,0
16,O=C(CSc1nc2ccccc2c(=O)n1CC1CCCO1)N1CCN(c2ccccc2)CC1 (stereo unspecified),0
17,N#CC(C#N)=C1C=C2C=C(N3CCCCCC3)CCC2CC1 (stereo unspecified),3
18,FC(F)(F)c1cccc(N2CCN(C(=S)NC3CCCCC3)CC2)c1,0
19,COc1ccc2cc(C(=O)Nc3ccccc3)sc(=O)c2c1OC,0
20,CCc1nc(SCC(=O)Nc2nnc(CC)s2)c2c(C)c(C)sc2n1,1 (active)
21,O=C(NC(=S)Nc1nc2c(s1)CCCC2)c1ccc(C(=O)c2ccccc2)cc1,0
22,CC1(C)NC(=O)NC2(C)NC(=O)NC(C)(C)C12 (stereo unspecified),0

row,SMILES,manual score
1,O=C(Cc1ccccc1)Nc1nc(=O)c2ccccc2s1,1 (active)
2,COC(=O)c1ccc(-n2c(C)cc(C(=O)CSc3ccc(NC(C)=O)cc3)c2C)cc1,0
3,CN=c1scc(-c2cccs2)n1/N=C/c1ccc(O)c(O)c1O,0
4,O=C(Cc1csc(Nc2nc(=S)[nH]c3ccccc23)n1)NCc1ccccc1Cl,0
5,COC(=O)CSc1nnc(SCc2ccc(OC)cc2)s1,-0.5
6,S=C(N/N=C/c1ccc(Cl)cc1)N1CCOCC1,1 (active)
7,COc1ccccc1Nc1ccc(Nc2ccccc2OC)nn1,0
8,O=C(NNc1nc2ccccc2nc1C(F)(F)F)c1ccccc1,1 (active)
9,CCn1nc(C(=O)OCC(=O)c2c[nH]c3ccccc23)c2ccccc2c1=O,-1 (active)
10,CSc1nc(-c2ccccc2)[nH]c(=S)c1C(C)=O,1 (active)
11,CCC1CCCCN1CCCn1c(=S)[nH]c2ccccc2c1=O (stereo unspecified),1 (active)
12,CN(C)CCNc1nc2c(c(=O)[nH]c(=O)n2C)n1CCCc1ccccc1,0
13,Cc1cc(C(=O)CSc2nnc(-c3ccncc3)n2-c2ccccc2)c(C)n1C,0
14,O=C1C(Cl)=C(N2CCOCC2)C(=O)N1c1cccc(Cl)c1,0
15,Cc1ccc(C(C(=O)NC2CCCC2)N2CCCC(C)C2)cc1 (stereo unspecified),0
16,COc1ccc(CNC(=O)C(C#N)c2nc3ccccc3nc2N2CCCC2)cc1 (stereo unspecified),3
17,Cc1cccc(C(=O)NC(=S)NNC(=O)c2ccccc2Cl)c1,1 (active)
18,Cn1c(N2CCCC2)nc2c1c(=O)n(Cc1ccc(Cl)cc1)c(=O)n2C,0

# From PubChem BioAssay AID623868 (Vanderbilt High Throughput Screening Facility, 2012)
